This is part of a sample that, as a whole, favours compounds with a hit. Of some 83,000 tested, about 20% had one in any assay.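 Step 1: grow cells in 96-well plates. Step 2: add test compound at a single concentration. Step 3: incubate 48 h. Step 4: record percent growth.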 A number with no mark means an inactive call. Active and inactive are the calls of the source. The calls were made as follows: active = growth percent below 10; inactive = the rest.
Key:
Assay in all cases: NCI-60 one-dose screen, 48 h (100 = growth as untreated, 0 = no growth, -100 = all killed)
HCT-15 colon = settings: 10 µM unless noted
HT29 colon = settings: 10 µM unless noted
SNB-75 CNS = settings: 10 µM unless noted
SNB-19 CNS = settings: 10 µM unless noted
PC-3 prostate = settings: 10 µM unless noted
SK-MEL-5 melanoma = settings: 10 µM unless noted
UACC-62 melanoma = settings: 10 µM unless noted
LOX IMVI melanoma = settings: 10 µM unless noted
SK-MEL-28 melanoma = settings: 10 µM unless noted
SK-MEL-2 melanoma = settings: 10 µM unless noted
EKVX NSCLC = settings: 10 µM unless noted
SN12C renal = settings: 10 µM unless noted
UO-31 renal = settings: 10 µM unless noted
CAKI-1 renal = settings: 10 µM
A498 renal = settings: 10 µM unless noted
CCRF-CEM leukemia = settings: 10 µM unless noted
MOLT-4 leukemia = settings: 10 µM unless noted
TK-10 renal = settings: 10 µM unless noted
ACHN renal = settings: 10 µM unless noted
U251 CNS = settings: 10 µM unless noted

Compound	growth (HCT-15 colon)	growth (HT29 colon)	growth (SNB-75 CNS)	growth (SNB-19 CNS)	growth (PC-3 prostate)	growth (SK-MEL-5 melanoma)	growth (UACC-62 melanoma)	growth (LOX IMVI melanoma)	growth (SK-MEL-28 melanoma)	growth (SK-MEL-2 melanoma)	growth (EKVX NSCLC)	growth (SN12C renal)	growth (UO-31 renal)	growth (CAKI-1 renal)	growth (A498 renal)	growth (CCRF-CEM leukemia)	growth (MOLT-4 leukemia)	growth (TK-10 renal)	growth (ACHN renal)	growth (U251 CNS)
Cc1ccc2nc(-c3ccc(-n4on4-c4ccc(/C=C/c5ccc(-n6on6-c6ccc(-c7nc8ccc(C)cc8s7)cc6)cc5S(=O)(=O)O)c(S(=O)(=O)O)c4)cc3)sc2c1	109%	113%	107%	117%	98%	107%	105%	97%	107%	112%	112%	105%	90.4%	106%	112%	100%	93.9%			
COc1ccccc1N1CCN(CCCOc2ccc(OCCCN3CCN(c4ccccc4OC)CC3)c(C(=O)c3cc(OC)c(OC)c(OC)c3)c2)CC1	140%	101%	120%	102%	95.9%	87.6%	109%	116%	115%	97.2%	88.8%	110%	102%		122%		98.1%	123%	157%	
O=C(Nc1ccc(F)cc1)Nc1ccc(Cl)c([N+](=O)[O-])c1	11.1%	13.6%	46.7%	21.5%	6.25% (active)	22%	15.9%	9.41% (active)	22.6%	2.67% (active)	15.8%	15.8%	8.43% (active)		25.7%	18.6%	5.48% (active)	16.6%	4.79% (active)	
O=C1c2ccccc2OC=C(c2ccccc2)N1CCCCN1CCCCC1	86.2%	13.6%	76.1%	50.7%	23.3%	84.5%	69.1%	54.5%	87.3%	69%	39.5%	20.4%	85.8%	101%	87.1%	43.9%	60.6%		104%	
O=C1C(Cl)=C(Nc2cccc3cc4ccccc4nc23)C(=O)c2ccccc21	41.4%	4.99% (active)	71.9%	44.6%	42%	69.5%		33.9%	102%	44.2%	71.9%	45.1%	25.7%		46.5%	64.8%	25.9%			41.8%
S=c1ssnc1-c1ccccn1	14.1%	33.6%	36.6%	47.8%	32.9%	16.7%	34.5%	6.73% (active)	52.2%	31.6%	65.2%	38%			13%	-6.05% (active)	0.997% (active)	40.1%	15.4%	
CN(C)c1ccc(/C=c2\s/c(=C\C(=O)C(C)(C)C)[nH]c2=O)cc1	95.5%	91%	94.3%	97.5%	85.2%	101%	95.3%	87.1%	104%	102%	93.9%	99%	92.5%	97.8%	105%	101%	133%		100%	
COc1ccc(-c2ccc(NC(=O)Nc3ccc(Cl)c(C(F)(F)F)c3)c(C)n2)cc1	37.8%	46.4%	73.4%	57.3%	14.7%	55.7%		64.5%	71.4%	62.1%	49.2%	57.4%	39.3%		57.7%	29.9%	24.6%	65.9%		
COc1ccc2c(c1)nnn1c3ncccc3c(N=O)c21	-33.2% (active)	-48.8% (active)	-23.3% (active)	-4.29% (active)	9.89% (active)	36%	-76.8% (active)	-59.1% (active)		-65.9% (active)	15%	-80.4% (active)	-99.3% (active)		31.9%	-22.8% (active)	-55.6% (active)	-15.1% (active)	-30.8% (active)	
CCOc1ccc(NC(=O)Nc2cc(C(C)C)ccc2C)cc1	83.3%	85%	19.5%	79.5%	69.3%	124%		71.2%	68%	68.6%	96.1%	57.3%			87.2%	44.4%	72.2%	55%	20.6%	28.9%
C=C1C(=O)O[C@H]2[C@H]1CC/C(COC(=O)OC/C1=C/CC[C@@]3(C)O[C@H]3[C@H]3OC(=O)[C@@H](CN(C)C)[C@@H]3CC1)=C\CC[C@@]1(C)O[C@@H]21	1.8% (active)	-8% (active)	91%	80.3%	72.7%	46.9%	-28.1% (active)	-72.3% (active)	-18.3% (active)	27.4%	48.8%	10.7%	-16.2% (active)		58.5%	-13.3% (active)	-30.9% (active)	-42.7% (active)		
COc1ccc(C(=O)NC(=O)Nc2ccc3c(c2)NC(=O)/C3=C\c2[nH]c(C)c(CCC(=O)O)c2C)c(F)c1	39.6%	55.6%	44.2%	27%	30.2%	25.2%	25.7%	26.9%	31.1%		73.1%	39.7%	55.6%		-0.45% (active)	12.2%	54.6%		67%	
NC(=NCCCOc1ccc(F)cc1)Nc1ccc(Cl)c(Cl)c1	75.6%	31.7%	57.8%	77%	63.9%	51.4%		55.9%		95.9%	74.9%	66%	51.6%		60.9%	60.4%	36.1%	69%		69.8%
O=c1nc(N2CCOCC2)oc2c(-c3cccc4ccccc34)cccc12	93.3%	89.6%	46.9%	91.8%	59.7%	79.2%	54.4%	80.1%	94.4%	100%	81.1%	82.3%	53.4%		8.01% (active)	91.5%	93.1%		81.6%	
CS(=O)(=O)Nc1cccc(-c2ccc3ncnc(Nc4cncc(Cl)c4)c3c2)c1	16%	5.04% (active)	19.8%	51.4%	19.8%	35.6%	29%	11%	43.7%	2.44% (active)	10.8%	52.5%	30.3%		-34.1% (active)	17.1%	0.601% (active)		25.6%	
COC(=O)c1ccc(NC(N)=NCC(C)(C)COc2ccc(C(F)(F)F)cc2)nc1	18.1%	9.44% (active)	86.8%	68.8%	50.9%	23.2%	65.5%	16.5%	90.1%	79.9%	45.5%	51.3%	41.1%		74.2%	15.7%	9.32% (active)	53.9%		
O=C(/C=C/c1ccco1)c1cccc(Nc2nc(Nc3ccccc3)nc(Nc3ccccc3)n2)c1	72%	79.1%	60.2%	92.4%	66.4%	81.2%	80.3%	83.5%		83.9%	77.8%	98.6%		92.8%	-34.7% (active)	56.4%	61.7%	141%	95.5%	
O=C(Nc1ccc(-n2ccc3c(NC(=O)c4ccccc4)ncnc32)cc1)Nc1cccc(Cl)c1Cl	9.38% (active)	-40.2% (active)	3.19% (active)	-3.36% (active)	-57.5% (active)	14.9%	33.4%	-23.9% (active)		-39.1% (active)	-5.65% (active)	-31.9% (active)	-80.4% (active)	-26% (active)	12%	16.5%	25.5%		-20.4% (active)	
